# Measurements taken from PubChem BioAssay (Tox21).
# Where “and” joins values, the source holds several entries; their conditions need not be identical. Equal values may be shown once. Records with an inconclusive call do not appear. A call without a number means that no potency is given here. Calls of active or inactive are those of the source. Unless noted, the call rests on the fitted dose curve; in most records, active means well fitted curve in the direction sought with a large enough effect in the repeat runs; inconclusive means weak or mixed curves; inactive means no such curve, though single readings can be large; an effect the other way counts as inactive or inconclusive.
# Tests used:
# [1] = qHTS assay to identify small molecule agonists of the vitamin D receptor (VDR) signaling pathway - cell viability counter screen (AID 743224); further: nearly all actives have a fitted effect of over 50% in size
# Method in brief: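 Plated VDR-bla cells (4 h, 37C) received compound, incubated 16 h, then LiveBLAzer substrate 2 h RT; CellTiter-Glo added afterwards, luminescence read at 30 min.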
# [2] = qHTS assay to identify small molecule antagonists of the vitamin D receptor (VDR) signaling pathway - cell viability counter screen (AID 743225); further: nearly all actives have a fitted effect of over 50% in size
# Method in brief: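 Parallel cytotoxicity test: VDR-UAS-bla HEK 293T, 3 nM (final) 1-alpha,25-dihydroxyvitamin D3 with test compound, 16 h, 37C. Endpoint is CellTiter-Glo luminescence in the same wells.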
# [3] = qHTS assay to identify small molecule agonists of the NFkB signaling pathway - cell viability counter screen (AID 1159515; calls by dose curve; further: nearly all actives have a fitted effect of over 55% in size)
# Method in brief: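 Using the same wells as the NFkB reporter read, ME-180 NFkB-bla cells given compounds for 5 hr were assessed for viability via CellTiter-Glo, with luminescence taken after a 30 min room-temperature incubation.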
# [4] = qHTS assay to identify small molecule agonists of the endoplasmic reticulum stress response signaling pathway (AID 1159516; active means well fitted activation curve with a large enough effect in the signal ratio in the repeat runs, not every such curve was filed as active; the % refers to the signal ratio)
# Method in brief: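 An ESRE-bla HeLa cell assay: compounds were pin-transferred from DMSO onto overnight-plated cells and left 5 hr at 37 C. Substrate was then loaded for 2 hr at room temperature before reading fluorescence at 460 nm and 530 nm.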
# [5] = qHTS assay to identify small molecule agonists of the endoplasmic reticulum stress response signaling pathway - cell viability counter screen (AID 1159517; calls by dose curve;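 further: HeLa cells carrying an ER stress response element beta-lactamase reporter; nearly all actives have a fitted effect of over 50% in size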)
# Method in brief: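 Counter-screen wells were identical to the reporter wells. Cells were plated at 1,500 per well and dosed for 5 hr, then read for luminescence 30 min after CellTiter-Glo addition.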
# [6] = qHTS assay to identify small molecule antagonists of the retinoid-related orphan receptor gamma (ROR-gamma) signaling pathway - cell viability counter screen (AID 1159520); further: nearly all actives have a fitted effect of over 50% in size
# Method in brief: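 Tet-on ROR gamma CHO cells were given compounds for 2 hr, then doxycycline hyclate at 1 uM final, and incubated 16 hr at 37 C. Viability was measured as ATP content by CellTiter-Glo luminescence.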
# [7] = biological target: Nuclear receptor ROR-gamma (Homo sapiens) (UniProt P51449); experiment: qHTS assay to identify small molecule antagonists of the retinoid-related orphan receptor gamma (ROR-gamma) signaling pathway (AID 1159521; further: nearly all actives have a fitted effect of over 50% in size; further: potency means the concentration at half of the fitted maximal effect)
# Method in brief: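 Decreased RORE-driven luciferase luminescence indicates antagonism. Tet-on RORγ CHO cells received compound, then 1 uM final doxycycline 2 h later; signal read after 16 h incubation.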
# [8] = qHTS assay to identify small molecule agonists of the AP-1 signaling pathway - cell viability counter screen (AID 1159525; calls by dose curve; further: nearly all actives have a fitted effect of over 55% in size)
# Method in brief: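 AP-1-bla ME-180 cells in Opti-MEM with 0.5% dialyzed FBS, compound exposure 5 h at 37 C in 15-point titration. Viability read in the same wells as ATP content by CellTiter-Glo luminescence, normalised to tetra-n-octylammonium bromide and DMSO controls.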
# [9] = qHTS assay to identify small molecule agonists of the AP-1 signaling pathway (AID 1159526; calls by dose curve)
# [10] = biological target: Retinoic acid receptor RXR-alpha (Homo sapiens) (UniProt P19793); experiment: qHTS assay to identify small molecule agonists of the RXR signaling pathway (AID 1159527; calls by dose curve; further: nearly all actives have a fitted effect of over 35% in size; further: potency means the concentration at half of the fitted maximal effect)
# Chain of Retinoic acid receptor RXR-alpha (Homo sapiens) (P19793 whole entry, looked up): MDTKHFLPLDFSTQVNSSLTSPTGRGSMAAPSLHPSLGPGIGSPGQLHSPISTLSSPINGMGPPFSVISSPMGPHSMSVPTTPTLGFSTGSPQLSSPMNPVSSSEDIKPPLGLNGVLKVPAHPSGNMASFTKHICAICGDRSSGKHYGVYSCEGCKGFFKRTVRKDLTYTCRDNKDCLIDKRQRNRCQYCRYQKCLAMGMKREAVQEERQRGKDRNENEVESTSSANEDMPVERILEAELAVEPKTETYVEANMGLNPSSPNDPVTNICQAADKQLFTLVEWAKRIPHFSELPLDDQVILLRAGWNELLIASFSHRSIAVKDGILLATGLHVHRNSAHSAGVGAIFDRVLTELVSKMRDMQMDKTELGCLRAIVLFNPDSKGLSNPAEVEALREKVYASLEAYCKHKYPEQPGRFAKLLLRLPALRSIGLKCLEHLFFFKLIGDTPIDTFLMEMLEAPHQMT
# Method in brief: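 16 hr incubation of compound-treated RXR-alpha-UAS-bla HEK 293T cells (2% charcoal-stripped FBS, 37 C) preceded a 2 hr room-temperature LiveBLAzer FRET substrate step and blue/green fluorescence measurement.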
# [11] = qHTS assay to identify small molecule agonists of the RXR signaling pathway - cell viability counter screen (AID 1159529)
# Method in brief: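 In this parallel viability measure, GeneBLAzer RXR-alpha HEK 293T cells (2% charcoal-stripped FBS) were given a 5 hr preincubation, treated with compounds 16 hr at 37 C, and read by CellTiter-Glo luminescence.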
# [12] = qHTS assay to identify small molecule antagonists of the retinoid acid receptor (RAR) signaling pathway - cell viability counter screen (AID 1159551); further: nearly all actives have a fitted effect of over 35% in size
# Method in brief: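 Retinol-stimulated (1 uM final) C3RL4 cells, compound 6 h, 37 C; readout CellTiter-Glo luminescence (ATP) after 30 min RT incubation.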
# [13] = qHTS assay to identify small molecule antagonists of the retinoic acid receptor (RAR) signaling pathway (AID 1159552; further: nearly all actives have a fitted effect of over 50% in size)
# Method in brief: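 C3RL4 RARE-luc cells, overnight plating; retinol 1 uM final added right after compound; 6 hr 37 C; luciferase read at 30 min RT.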
# [14] = qHTS assay to identify small molecule agonists of the retinoic acid receptor (RAR) signaling pathway (AID 1159553); conditions: C3RL4 RARE luciferase reporter, agonist, 6 h; activation: at 73.3 µM (top of the series) unless noted
# Method in brief: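 Reporter readout comes from luciferase under RARE control in C3RL4 cells; compound exposure lasts 6 hr at 37 C in 5% CO2, and luminescence is recorded following a 30 min room-temperature incubation with reagent.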
# [15] = qHTS assay to identify small molecule antagonists of the estrogen related receptor (ERR) signaling pathway - cell viability counter screen (AID 1224818);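 further: viability measured after 17.5 h of compound exposure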
# Method in brief: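 After a 6 h pre-incubation, ERR cells were dosed by pin tool with compounds, positive/negative controls or DMSO alone. Following 17.5 h at 37 C and 30 min with CellTiter-Fluor, fluorescence was recorded.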
# [16] = qHTS assay to identify small molecule antagonists of the estrogen related receptor signaling pathway with the pleiotropic PPARgamma coactivator (PGC) cell viability counter screen (AID 1224822;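 further: viability read after 17.5 h compound exposure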)
# Method in brief: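 PGC/ERR cells were plated at 2,000 per well and allowed 6 h to settle before compound addition. Following 17.5 h at 37 C, CellTiter-Fluor reagent was added and fluorescence was read 30 min later.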
SMILES,Potency [1],Potency [2],Potency [3],Potency [4],Potency [5],Potency [6],Potency [7],Potency [8],outcome [9],Potency [10],Potency [11],Potency [12],Potency [13],Potency [14],outcome [15],Potency [16]
CC/C(C)=N/O,inactive,inactive,inactive,inactive,inactive,inactive,inactive,inactive,inactive,inactive,inactive,inactive,inactive,inactive,–,–
O=[N+]([O-])c1ccccc1C(F)(F)F,inactive,inactive,inactive,inactive,inactive,inactive,inactive,inactive,inactive,inactive,–,inactive,inactive,inactive,–,–
Cc1cc(C)c(O)c(C)c1,inactive,–,inactive,inactive,inactive,inactive,inactive,inactive,inactive,inactive,inactive,inactive,inactive,inactive,–,–
CCn1cc(C(=O)O)c(=O)c2cc3c(cc21)OCO3,inactive,–,inactive,inactive,inactive,inactive,inactive,inactive,inactive,inactive,inactive,–,–,–,inactive,inactive
O=C1CCCCCCCCCCC1,inactive,inactive,inactive,inactive,inactive,inactive,inactive,inactive,inactive,inactive,inactive,–,inactive,inactive,–,–
CCCCCCCCC(=O)O,inactive,–,inactive,inactive,inactive,inactive,inactive,inactive,inactive,inactive,–,inactive,inactive,inactive,–,–
O=C(Cl)c1ccc(C(=O)Cl)cc1,inactive,–,inactive,inactive,inactive,inactive,inactive,inactive,inactive,inactive,inactive,inactive,inactive,inactive,–,–
CC[N+](CC)(CC(=O)Nc1c(C)cccc1C)Cc1ccccc1,inactive,inactive,inactive,inactive,inactive,inactive,inactive,inactive,inactive,inactive,inactive,–,–,–,–,–
CC(=O)C(C)C,inactive,inactive,inactive,inactive,inactive,inactive,inactive,inactive,inactive,inactive,–,inactive,inactive,inactive,–,–
CCCN(CCC)C(=O)SCC,inactive,inactive,inactive,inactive,inactive,inactive,inactive,inactive,inactive,12.3 µM (active),inactive,inactive,–,–,–,–
CC(=O)OCc1ccc2c(c1)OCO2,inactive,inactive,inactive,inactive,inactive,inactive,inactive,inactive,inactive,inactive,inactive,–,–,–,–,–
NC(=O)c1ncn([C@@H]2O[C@H](CO)[C@@H](O)[C@H]2O)n1,–,–,inactive,inactive,inactive,inactive,4.56 µM (active) and 3.76 µM (active),inactive,inactive,inactive,inactive,–,–,–,inactive,inactive
COC(=O)OC,inactive,inactive,inactive,inactive,inactive,inactive,inactive,inactive,inactive,inactive,inactive,inactive,–,–,–,–
O=C(O)Cc1c[nH]c2ccccc12,inactive,inactive,inactive,inactive,inactive,inactive,inactive,inactive,inactive,inactive,inactive,inactive,–,–,–,–
C=C(CC(=O)O)C(=O)O,inactive,inactive,inactive,inactive,inactive,inactive,inactive,inactive,inactive,inactive,–,inactive,inactive,inactive,–,–
COC(=O)CCCCC(=O)OC,inactive,inactive,inactive,inactive,inactive,inactive,inactive,inactive,inactive,inactive,–,inactive,inactive,inactive,–,–
COc1c2ccoc2cc2oc(=O)ccc12,inactive,inactive,inactive,inactive,inactive,inactive,inactive,inactive,inactive,inactive,inactive,inactive,inactive,inactive,–,–
CCCOCC(C)O (centres undefined),inactive,–,inactive,inactive,inactive,inactive,inactive,inactive,inactive,inactive,inactive,–,inactive,inactive,–,–
COc1cc(NC(=O)CC(C)=O)c(OC)cc1Cl,inactive,inactive,inactive,inactive,inactive,inactive,inactive,inactive,inactive,inactive,inactive,inactive,inactive,inactive,–,–
O=C1OC(=O)c2c(Cl)c(Cl)c(Cl)c(Cl)c21,inactive,inactive,inactive,inactive,inactive,inactive,inactive,inactive,inactive,inactive,inactive,inactive,inactive,inactive,–,–
COc1c(Cl)ccc(Cl)c1C(=O)O,inactive,–,inactive,inactive,inactive,inactive,inactive,inactive,inactive,inactive,–,inactive,inactive,inactive,–,–
